Assay [1] in a line: Nuclear factor erythroid 2-related factor 2/antioxidant responsive element (Nrf2/ARE) small molecule agonists: qHTS cell viability counter screen in human keratinocytes (AID 1919968; active means well fitted curve in the direction sought with a large enough effect in the repeat runs; an effect the other way counts as inactive or inconclusive; further: nearly all actives have a fitted effect of over 55% in size). The method, boiled down: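 KeratinoSens HaCaT cells, 1,500/well, preincubated 5 h, then exposed to compounds in DMSO for 23 h at 37 C/5% CO2. Viability read as CellTiter-Fluor fluorescence after 1 h, in the same wells as the ARE-luciferase read.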
For orientation: Quantitative high-throughput screening tests each substance at several concentrations.

The nature of assay [2]: Nuclear factor erythroid 2-related factor 2/antioxidant responsive element (Nrf2/ARE) small molecule agonists: luciferase reporter gene qHTS assay in human keratinocytes (AID 1919969). Further: nearly all actives have a fitted effect of over 35% in size. Further: potency means the concentration at half of the fitted maximal effect. A general note: In a reporter assay the amount or activity of a reporter protein is the signal.
Assay [3] addresses Gonadotropin-releasing hormone receptor (Homo sapiens) (UniProt P30968). Kind of assay: Human gonadotropin-releasing hormone receptor (GnRHR) small molecule agonists, calcium flux assay in GnRHR-HEK293 cells (AID 1920063). Further: nearly all actives have a fitted effect of over 35% in size. The method, boiled down:
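HEK293 cells stably expressing human GnRHR were dye-loaded for 1 h at 37 C. Compound was added in agonist mode and fluorescence (Ex/Em 480/540) recorded kinetically for 3 min. Fifteen concentrations, triplicates.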

Assay [4] addresses KiSS-1 receptor (Homo sapiens) (UniProt Q969F8). In words: Human kisspeptin (KISS1R) small molecule agonists, calcium flux assay in KISS1R-HEK293 cells (AID 1920064; active means well fitted curve in the direction sought with a large enough effect in the repeat runs; an effect the other way counts as inactive or inconclusive). The method, boiled down: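 HEK293 cells stably expressing human KISS1R were loaded with calcium dye for 1 h at 37 C, then given compound; fluorescence (Ex/Em 480/540) was read kinetically for 3 min. Fifteen concentrations, triplicate.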
(Calcium assays in cells follow changes in intracellular calcium, usually with a dye or a luminescent sensor.)

The nature of assay [5]: G protein-coupled receptor (GPCR) small molecule agonists, calcium flux assay: HEK293 wild type cell line counter screen (AID 1920065). The method, boiled down: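 Wild-type HEK293 cells plated 18 h, loaded with calcium dye 1 h at 37 C, then compounds added in agonist mode (ATP as positive control). Kinetic fluorescence Ex/Em 480/540 recorded 3 min at 1 sec intervals; 15 concentrations, triplicate.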

Assay [6] is described as follows: p53 small molecule agonists, cell-based qHTS assay with human liver microsomes (AID 1963577).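 Further: p53 response element beta-lactamase reporter cells with liver microsomes plus NADPH.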 The method, boiled down: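 Reporter activation was measured by LiveBLAzer fluorescence intensity in p53RE-bla cells, which had been exposed to compounds for 16 h at 37 C alongside 0.5 mg/mL human liver microsomes and 0.5 mg/mL NADPH (final concentrations).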
The nature of assay [7]: p53 small molecule agonists, cell-based qHTS assay with human liver microsomes: qHTS cell viability counter screen (AID 1963579). Further: nearly all actives have a fitted effect of over 45% in size. The method, boiled down: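 HLM-supplemented (0.5 mg/mL final) and NADPH-supplemented (0.5 mg/mL final) p53RE-bla cultures, 4,000 cells per well, were dosed with compounds in DMSO for 16 h at 37 C; luminescent ATP detection (CellTiter-Glo, 30 min, room temperature) quantified surviving cells.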

Assay [8] in a line: p53 small molecule agonists, cell-based qHTS assay: qHTS cell viability counter screen (AID 1963581). Further: nearly all actives have a fitted effect of over 45% in size. The method, boiled down:
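p53RE-bla HCT-116 cells, compounds added 5 h after plating and incubated 16 h at 37 C. Cytotoxicity measured in the same wells as intracellular ATP by CellTiter-Glo luminescence after 30 min at room temperature.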

A short description of assay [9]: p53 small molecule agonists, cell-based qHTS assay (AID 1963582; active means well fitted activation curve with a large enough effect in the signal ratio in the repeat runs, not every such curve was filed as active; the % refers to the signal ratio). The method, boiled down: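 p53RE-bla reporter cells, compounds added in DMSO after 5 h plating, incubated 16 h at 37 C. Beta-lactamase read via 2 h room-temperature LiveBLAzer B/G FRET substrate, fluorescence intensity.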
The target in assay [10] is 5-hydroxytryptamine receptor 2A (Homo sapiens) (UniProt P28223). Kind of assay: 5-hydroxytryptamine receptor 2A (HTR2A) small molecule antagonists, cell-based qHTS assay (AID 1963586). Further: nearly all actives have a fitted effect of over 45% in size. The method, boiled down: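 Antagonist-mode intracellular calcium assay: DOI (4 nM) added after 5 min compound pre-incubation at room temperature to dye-loaded HTR2A-CHO cells. Fluorescence followed for 3 min, sampled every second.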
Sequence of 5-hydroxytryptamine receptor 2A (Homo sapiens) (P28223 whole entry, looked up): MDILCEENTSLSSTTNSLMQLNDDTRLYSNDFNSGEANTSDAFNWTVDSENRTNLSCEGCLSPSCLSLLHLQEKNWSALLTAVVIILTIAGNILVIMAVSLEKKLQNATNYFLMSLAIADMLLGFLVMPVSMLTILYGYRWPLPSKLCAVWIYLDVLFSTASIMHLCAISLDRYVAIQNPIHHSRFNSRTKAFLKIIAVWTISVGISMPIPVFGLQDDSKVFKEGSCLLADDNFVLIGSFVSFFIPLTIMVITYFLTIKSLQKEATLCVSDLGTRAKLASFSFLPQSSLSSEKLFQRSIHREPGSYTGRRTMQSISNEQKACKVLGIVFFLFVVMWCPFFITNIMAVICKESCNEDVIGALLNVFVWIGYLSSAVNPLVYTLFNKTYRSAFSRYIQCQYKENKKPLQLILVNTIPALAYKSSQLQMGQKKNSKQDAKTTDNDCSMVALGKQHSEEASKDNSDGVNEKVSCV

Assay [11] shares this target. Kind of assay: 5-hydroxytryptamine receptor 2A (HTR2A) small molecule agonists, cell-based qHTS assay (AID 1963587). Further: nearly all actives have a fitted effect of over 30% in size. The method, boiled down:
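HTR2A-CHO cells, plated 18 h at 37 C/5% CO2, dye-loaded 1 h at 37 C; compounds in DMSO added by pin tool (agonist mode). Intracellular calcium flux read as kinetic fluorescence on FDSS over 2 min at 1 s intervals.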

The target of assay [12] is Muscarinic acetylcholine receptor M1 (Homo sapiens) (UniProt P11229). Kind of assay: Cholinergic receptor muscarinic 1 (CHRM1) small molecule antagonists, cell-based qHTS assay (AID 1963588). Further: nearly all actives have a fitted effect of over 40% in size. The method, boiled down:
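CHRM1-CHO calcium-flux assay, antagonist mode. Cells were seeded 18 h, dye-loaded 1 h at 37 C and given compound for 5 min at RT, then acetylcholine was added at 50nM. FDSS fluorescence was read 3 min; 15 concentrations, three runs.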

The target is the same in assay [13]. Kind of assay: Cholinergic receptor muscarinic 1 (CHRM1) small molecule agonists, cell-based qHTS assay (AID 1963589). Further: nearly all actives have a fitted effect of over 35% in size. The method, boiled down:
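CHO cells stably expressing human CHRM1 were loaded with calcium dye for 1 h at 37 C, then compound was added in agonist mode. Intracellular calcium fluorescence was followed kinetically at 1 s intervals. Fifteen concentrations were tested in three independent runs.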

Assay [14] in a line: cAMP Responsive Elements (CRE) small molecule agonists, cell-based qHTS assay (AID 1963590). The method, boiled down: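 CRE-bla HEK 293T cells, 2,000/well in DMEM with 10% dialyzed FBS and 25 mM HEPES, pre-incubated 18 h at 37 C, then exposed to compound 3 h at 37 C. Beta-lactamase reporter read with LiveBLAzer B/G FRET substrate after 2 h at room temperature.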
Assay [15] deals with Beta-2 adrenergic receptor (Homo sapiens) (UniProt P07550). In words: Adrenergic beta2 receptor (ADRB2) small molecule antagonists, cell-based qHTS assay (AID 1963592). Further: series mostly up to about 92 µM; nearly all actives have a fitted effect of over 50% in size. The method, boiled down: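 Cells (CHO, stable ADRB2 overexpression) incubated 18-20hr at 37C; compounds added from DMSO; agonist mix (1nM isoproterenol, 100uM IBMX, 25uM Ro-20-1724) added; 0.5hr RT; d2-cAMP and anti-cAMP-cryptate added; 1hr RT; 665/615 nm read.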
Sequence of Beta-2 adrenergic receptor (Homo sapiens) (P07550 whole entry, looked up): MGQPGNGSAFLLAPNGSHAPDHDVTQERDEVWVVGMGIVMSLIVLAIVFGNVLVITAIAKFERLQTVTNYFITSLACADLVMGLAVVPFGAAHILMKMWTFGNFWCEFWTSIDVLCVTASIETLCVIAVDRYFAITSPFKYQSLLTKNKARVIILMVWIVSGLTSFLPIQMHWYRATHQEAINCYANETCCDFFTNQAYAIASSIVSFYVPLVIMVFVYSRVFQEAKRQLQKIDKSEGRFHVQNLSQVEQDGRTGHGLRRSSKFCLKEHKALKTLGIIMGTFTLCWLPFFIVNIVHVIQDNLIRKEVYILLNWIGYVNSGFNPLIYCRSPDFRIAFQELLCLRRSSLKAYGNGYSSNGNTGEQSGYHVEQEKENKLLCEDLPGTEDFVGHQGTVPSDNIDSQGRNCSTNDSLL

For assay [16], the target named is D(2) dopamine receptor (Homo sapiens) (UniProt P14416). Kind of assay: Dopamine D2 receptor (DRD2) small molecule agonists, cell-based qHTS assay (AID 1963594). Further: nearly all actives have a fitted effect of over 35% in size. The method, boiled down:
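HEK293 cells stably expressing DRD2 were cultured 24 h at 37 C, then given Ro20-1724 (0.1 mM final) and compounds for 10 min at room temperature. NKH477 (200nM) was then added for 30 min. cAMP was read by HTRF.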

The target is the same in assay [17]. Kind of assay: Dopamine D2 receptor (DRD2) small molecule antagonists, cell-based qHTS assay (AID 1963595; active means well fitted inhibition curve with a large enough effect in the signal ratio in the repeat runs, with a control signal flat; the % refers to the signal ratio). The method, boiled down:
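HEK293 cells stably expressing DRD2 were preincubated with 0.1 mM Ro20-1724, then with compound for 10 min at room temperature. Cells were stimulated with 200 nM NKH477 plus 12 nM quinpirole for 30 min, and cAMP was read by HTRF.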

The nature of assay [18]: p53 small molecule agonists, cell-based qHTS assay with rat liver microsomes (AID 1963578). The method, boiled down: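 Compound in DMSO added to p53RE-bla cells 5 h post-plating; rat microsomes/NADPH 0.5 mg/mL final; 16 h, 37 C; LiveBLAzer 2 h RT.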
Assay [19] is described as follows: p53 small molecule agonists, cell-based qHTS assay with rat liver microsomes: qHTS cell viability counter screen (AID 1963580). Further: nearly all actives have a fitted effect of over 45% in size. The method, boiled down:
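In HCT-116 cells carrying a p53 response element-bla reporter, compounds were metabolically activated in situ by rat liver microsomes with NADPH over 16 h. Cell ATP content then served as the cytotoxicity measure.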

The nature of assay [20]: cAMP Responsive Elements (CRE) small molecule antagonists, cell-based qHTS assay (AID 1963591; active means well fitted inhibition curve with a large enough effect in the signal ratio in the repeat runs, not every such curve was filed as active; the % refers to the signal ratio). The method, boiled down: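 CRE-bla HEK293T cells plated 18 h, then given compound plus NKH477 at 0.25 uM final for 3 h at 37C. Beta-lactamase reporter read with LiveBLAzer B/G FRET substrate after 2 h at room temperature.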

The values below come from PubChem BioAssay (Tox21).

Records with an inconclusive call do not appear. Calls of active or inactive are those of the source. Unless noted, the call rests on the fitted dose curve.

Sequence of D(2) dopamine receptor (Homo sapiens) (P14416 whole entry, looked up): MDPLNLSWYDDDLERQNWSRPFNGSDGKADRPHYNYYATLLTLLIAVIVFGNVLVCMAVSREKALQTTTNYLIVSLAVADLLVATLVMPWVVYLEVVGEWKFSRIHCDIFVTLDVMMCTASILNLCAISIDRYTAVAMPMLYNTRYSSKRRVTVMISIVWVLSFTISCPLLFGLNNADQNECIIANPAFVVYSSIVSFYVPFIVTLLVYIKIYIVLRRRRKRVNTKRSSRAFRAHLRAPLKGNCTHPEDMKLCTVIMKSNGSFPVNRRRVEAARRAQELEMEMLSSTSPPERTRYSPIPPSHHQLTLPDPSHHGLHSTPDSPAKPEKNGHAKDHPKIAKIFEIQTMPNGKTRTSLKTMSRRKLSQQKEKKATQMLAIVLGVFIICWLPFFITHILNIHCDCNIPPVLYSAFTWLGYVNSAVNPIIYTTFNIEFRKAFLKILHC
Sequence of KiSS-1 receptor (Homo sapiens) (Q969F8 whole entry, looked up): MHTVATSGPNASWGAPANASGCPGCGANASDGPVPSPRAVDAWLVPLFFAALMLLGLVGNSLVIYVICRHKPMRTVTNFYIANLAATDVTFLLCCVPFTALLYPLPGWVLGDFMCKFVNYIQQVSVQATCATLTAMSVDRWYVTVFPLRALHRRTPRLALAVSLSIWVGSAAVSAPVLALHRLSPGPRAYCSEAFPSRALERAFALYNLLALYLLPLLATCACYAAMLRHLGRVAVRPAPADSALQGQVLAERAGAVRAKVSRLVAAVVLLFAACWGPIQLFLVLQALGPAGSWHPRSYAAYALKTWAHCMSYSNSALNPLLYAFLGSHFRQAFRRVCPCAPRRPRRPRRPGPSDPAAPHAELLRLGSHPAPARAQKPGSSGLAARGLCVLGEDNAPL
Sequence of Gonadotropin-releasing hormone receptor (Homo sapiens) (P30968 whole entry, looked up): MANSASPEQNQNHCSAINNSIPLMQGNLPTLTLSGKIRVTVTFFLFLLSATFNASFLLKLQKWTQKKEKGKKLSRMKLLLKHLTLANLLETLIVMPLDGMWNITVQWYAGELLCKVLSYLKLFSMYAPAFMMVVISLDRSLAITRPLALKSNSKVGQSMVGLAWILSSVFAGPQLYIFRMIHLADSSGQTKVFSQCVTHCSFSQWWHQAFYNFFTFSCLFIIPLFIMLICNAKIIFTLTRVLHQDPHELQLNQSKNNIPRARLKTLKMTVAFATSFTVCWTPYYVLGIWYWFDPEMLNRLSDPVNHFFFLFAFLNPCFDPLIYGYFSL
Sequence of Muscarinic acetylcholine receptor M1 (Homo sapiens) (P11229 whole entry, looked up): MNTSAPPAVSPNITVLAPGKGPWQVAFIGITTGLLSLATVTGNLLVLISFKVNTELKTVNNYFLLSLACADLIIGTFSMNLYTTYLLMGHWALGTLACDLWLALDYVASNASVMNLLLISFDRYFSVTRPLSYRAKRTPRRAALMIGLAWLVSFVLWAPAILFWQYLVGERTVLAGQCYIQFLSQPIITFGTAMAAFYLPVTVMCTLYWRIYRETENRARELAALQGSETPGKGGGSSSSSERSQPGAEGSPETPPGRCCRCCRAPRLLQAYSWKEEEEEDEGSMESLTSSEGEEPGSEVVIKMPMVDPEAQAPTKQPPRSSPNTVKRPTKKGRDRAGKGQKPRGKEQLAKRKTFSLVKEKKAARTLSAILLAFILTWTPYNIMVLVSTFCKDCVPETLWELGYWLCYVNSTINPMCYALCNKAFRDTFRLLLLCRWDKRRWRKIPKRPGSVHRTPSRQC

For `COC(=O)c1ccccc1S(=O)(=O)NC(=O)Nc1nc(C)nc(OC)n1`, the Potency result in assay [1], in [2], in [3], in [4], in assay [5] and in assay [6] was “inactive” each time. Also, the Potency result in assay [7], in assay [8], in [9], in assay [10], in assay [11] and in assay [12] was “inactive” throughout. Besides, the Potency result in [13], in assay [14], in assay [15], in [16] and in assay [17] was “inactive” in each case.

`C#C[C@]1(O)C=C[C@H]2[C@@H]3CCC4=CC(=O)CC[C@@H]4[C@H]3CC[C@@]21CC`: the Potency entry in [1], in assay [2], in assay [3], in assay [4], in assay [5] and in assay [18] was “inactive” in each case. For the same compound, the Potency entry in assay [7], in assay [19], in assay [8], in [9], in [10] and in [11] was “inactive” throughout. In addition, the Potency result in assay [12], in assay [13], in [15], in [16] and in assay [17] was “inactive” in each case.

With `O=[N+]([O-])c1ccc2c3c(cccc13)CC2`, the Potency result in assay [1], in [2], in assay [3], in [4], in assay [5] and in assay [6] was “inactive” each time. Besides, the Potency entry in assay [7], in assay [19], in assay [8], in assay [9], in assay [10] and in assay [11] was “inactive” in each case. For the same compound, the Potency entry in [13], in assay [15] and in assay [16] was “inactive” in each case.

As to `O=C(O)CC(Cl)C(=O)O` (centres undefined), the Potency entry in assay [1], in assay [2], in assay [3], in [4], in [5] and in [6] was “inactive” each time. Further, the Potency entry in assay [7], in [19], in [8], in assay [9], in assay [10] and in assay [11] was “inactive” throughout. Moreover, the Potency entry in [12], in assay [13], in assay [14], in assay [15], in assay [16] and in [17] was “inactive” throughout.

Consider `CC(O)C#N` (centres undefined), for which the Potency result in assay [1], in assay [3], in assay [4], in assay [5], in assay [6] and in [19] was “inactive” throughout. Besides, the Potency entry in [8], in assay [10], in assay [11], in assay [12], in [13] and in assay [14] was “inactive” in each case. The Potency result in assay [20], in assay [15], in assay [16] and in [17] was “inactive” each time. The Potency in assay [2] is 61.1 µM (active).

On to `Oc1ccc2ccc3cccc4ccc1c2c34`, for which the Potency entry in assay [1], in assay [3], in assay [4], in [5], in assay [6] and in [7] was “inactive” each time. Also, the Potency result in [19], in assay [9], in assay [10], in [11], in [12] and in assay [13] was “inactive” each time. Moreover, the Potency entry in [14] and in assay [17] was “inactive” each time. In [2], the Potency is 61.1 µM (active).
